Screening data deposited in PubChem by National Center for Advancing Translational Sciences (NCATS).
Pf Dd2 growth – inhibitors of Plasmodium falciparum Dd2 growth; P. falciparum Dd2 growth, SYBR Green, 72 h; hit rate 4.3% among 120,000; Potency, µM (titrated, usually from 28.9 µM), for the others: at the top dose activity, negative = inhibition, usual class: inhibitors; AID 1347417; active = well fitted inhibition curve with a large enough effect;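 note: plate controls were DMSO vehicle for no effect and reference drug for full effect; nearly all actives have a fitted effect of over 65% in size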
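Readout: SYBR Green fluorescence, 485 nm excitation, 535 nm emission, after ~16 h lysis at 37C. Before that, Dd2-infected red cells (2.5% hematocrit) grew 72 h with compound, 29 uM top final concentration.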
* marks the source's active call; other numbers are inactive results; i = inactive; [ ] = another dose, or the depositor's remark. The entries come from a sample that favours hits as a whole. Potency is the fitted concentration of half-maximal effect.

SMILES	Pf Dd2 growth
CC(=O)NC1CCN(C(=O)Cc2c(C)[nH]c3c(C)ccc(C)c23)C1 (configuration not stated)	25%
CCS[C@H]1CCN2C(=O)c3cc(-c4ccccc4)ccc3NC(=O)[C@H]12	11µM*
CC(=O)NC[C@H]1C[C@@H]2CCN1C[C@@H]2c1cc(-c2ccc3ccccc3c2)nn1C	i
O=C(Nc1ccccn1)C1CN(Cc2ccc[nH]2)CC12CCOCC2 (configuration not stated)	i
CC(=O)NC1(C)CCCN(Cc2cccc(Nc3ccncc3)c2)C1 (configuration not stated)	-23%[44.1 µM]
Cc1noc2c(Nc3ccc(C(N)=O)cc3)cc(-c3cccnc3)nc12	-12%[44.1 µM]
CCCCCn1c(=O)[nH]c2cc(C(=O)N3CCN(c4ccccc4)CC3)ccc2c1=O	9%
O=C(Nc1ccc2nc(SCCOc3ccccc3Cl)sc2c1)c1cccs1	2.8µM*
CCOc1ccccc1C1C(C(=O)Nc2ccccc2OC)=C(C)Nc2nc3ccccc3n21 (configuration not stated)	-19%
CC(=O)N1CCn2c(nn(-c3ccc(C)cc3)c2=O)C1	14%[44.1 µM]
O=C(CCCCCn1c(=O)[nH]c2ccccc2c1=O)N1CCN(c2cccc(C(F)(F)F)c2)CC1	-11%
O=C(Nc1ccccc1)[C@H]1CN2CCC1C[C@@H]2Cn1cc(C2(O)CCCCC2)nn1 (some centres not stated)	i
CCOC(=O)C1=C(C)N=C2SC=C(CC(=O)Nc3ccc(OC)cc3)N2C1c1ccccc1F (configuration not stated)	4.5µM*
Cc1c(C(=O)NCCN(C)C)oc2c1-c1nn(Cc3cccc(Cl)c3)cc1CC2	-7%
O=c1c(S(=O)(=O)c2ccccc2)cn(Cc2ccccc2)c2cc(N3CCCC3)c(F)cc12	-5%
CN1CCN(C(=O)Cc2c[nH]c3ncc(-c4ccc5c(c4)OCO5)cc23)CC1	-21%[44.1 µM]
CCOc1ccc(C(=O)Nc2c(C(=O)N3CCN(c4ccccc4F)CC3)oc3ccccc23)cc1	-9%
COc1ccc(CN2C[C@@H]3C[C@H]2C(=O)Nc2ccccc2O3)cc1	i
Cc1cnc(CCNC(=O)NC(C)C)n1C1CC1	-17%
CC(C)NC(=O)N[C@H]1C[C@@H](Cc2cc(CN3CCN(c4ccccc4)CC3)on2)C1(C)C	10µM*
COc1cc2c(cc1OC)C(COc1ccc3c(C)cc(=O)oc3c1)N(C(=O)CC(C)C)CC2 (configuration not stated)	11µM*
CN1CCc2c([nH]c3ccccc23)C12CCN(C(=O)c1cccnc1)CC2	-15%
O=C(NCCc1ccncc1)C1CN(C(=O)c2ccccc2Cl)CC12CCOCC2 (configuration not stated)	6%
CCC(=O)N(C1CCOCC1)C1CCN(S(=O)(=O)c2ccc3c(c2)CCC3)CC1	-22%
COc1cc2c(cc1Oc1ccccc1)NC(=O)C21CCN(Cc2ccccn2)CC1	-12%[44.1 µM]
SMILES	Pf Dd2 growth
COc1ccc(N2CCN(C(=O)c3noc4c3CCCCC4)CC2)cc1	49%
CCCNC(=O)NC[C@@H]1C=C(C)[C@H](Cc2nc3ncccc3[nH]2)C[C@H]1C(C)C	i
OC1(c2csc(CN3CCc4ccccc4C3)n2)CCN(C2CCOCC2)CC1	i
Cc1ccccc1OCC(=O)NC1CCN(c2cc(-c3ccccc3)[nH]n2)CC1	i
CC(=O)NCCC1CCN(C(=O)Nc2ccccc2F)CC1	-5%
Cc1ccc(N2CCN(C(=O)c3cc(-c4ccccc4O)n[nH]3)CC2=O)cc1	-13%
CC(C)(C)OC(=O)N1CCC(c2c(C(=O)N3CCC(c4ccccc4)C3)cnn2-c2ccc(Cl)cc2)CC1 (configuration not stated)	4.5µM*
Cc1cc(C)n(CCC(=O)N2CCCC(Cc3noc(-c4ccccn4)n3)C2)n1 (configuration not stated)	i
CCc1ccc(NC(=O)N2CCN(C)C3(CCC(=O)N(C)CC3)C2)cc1 (configuration not stated)	-8%
Cc1ccc(Cl)cc1N1CCN(C(c2ccc(F)cc2)c2nnc(-c3ccccc3)o2)CC1 (configuration not stated)	7.9µM*
O=C1c2[nH]nc(-c3ccccc3O)c2C(c2cccc(OCc3ccccc3)c2)N1CCO (configuration not stated)	140%[5.79 µM]
COC[C@@H]1CN(C(=O)Cn2cc(C)cn2)C[C@H]1c1ccncc1	31%
CC(=O)Nc1cccc(-c2cnc3n[nH]c(-c4ccc5c(c4)OCO5)c3n2)c1	2.5µM*
COc1ccc(-n2nc(C)c([C@@H]3C=C[C@@H](NCc4ccccc4)C3)c2C)cc1	2.8µM*
O=C(COc1ccccc1)N1CCC2(CC1)CN(Cc1ccccc1)CC2CO (configuration not stated)	5µM*
O=C1Nc2ccccc2CC12CCN(Cc1ccsc1)CC2	11µM*
COc1ccc(CN2C[C@H](O)C[C@H]2c2nc(-c3ccc(F)cc3)no2)c(OC)c1OC	-25%[44.1 µM]
CC(C)N[C@H]1C[C@@H](Cc2cc(-c3ccccc3)on2)C1(C)C	-8%[44.1 µM]
CCN1CCN(c2cc(C)c3cc(NC(=O)c4cccc(Cl)c4)ccc3n2)CC1	1.6µM*
Cc1cn2nnc(C(=O)NCc3ccncc3)c2c(=O)[nH]1	57%
CCN1C(=O)C2(CCN(S(=O)(=O)c3ccc(OC)cc3)CC2)c2ccccc21	62%
CCCc1cnc(C)nc1N1CCC2(CC1)CNC(C(=O)O)C2 (configuration not stated)	-1%
O=C(CC1N=C2c3ccccc3N=C(SCc3ccc(F)cc3)N2C1=O)NCCc1ccccc1 (configuration not stated)	-18%
COc1ccc2c(c1)C1(CCN(S(=O)(=O)c3ccc4c(c3)CC(=O)N4C)C1)C(=O)N2C (configuration not stated)	2.5µM*
O=C(c1ccccn1)N1CCCC(c2nc(C3CCOCC3)no2)C1 (configuration not stated)	26%
SMILES	Pf Dd2 growth
COc1ccc(-n2ncc(C(=O)N3CCN(c4ncccn4)CC3)c2C2CCN(C(=O)OC(C)(C)C)CC2)cc1	20%
CC(c1cccs1)N(C)Cc1ccccn1 (configuration not stated)	i
O[C@H]1[C@H](NCc2ccc(-c3ccccc3)cc2)[C@H]2CO[C@H](O2)[C@@H]1Sc1ccccc1	-29%[44.1 µM]
Cc1ccc(CN2CCC3(CC2)Cc2ccccc2NC3=O)cc1	4.5µM*
CC(C)(C)CC(=O)Nc1nc2c(s1)C[C@@H]1[C@](C)(CO)[C@H](O)CC[C@@]1(C)[C@@H]2CC(=O)NCc1ccccc1	i
COCC(=O)NC[C@@H]1C=C(C)[C@H](CC(=O)N2CCCC2)C[C@H]1C(C)C	-22%[44.1 µM]
Cc1cnn(C2(C(=O)O)CCN(S(=O)(=O)c3ccccc3)CC2)c1	-5%
CN(Cc1ccccc1)C(=O)C(=O)Nc1ccc2nc3n(c(=O)c2c1)CCCCC3	i
CN(C)C(=O)C1CCc2nnc(-c3ccc(Cl)nc3)n21 (configuration not stated)	16%[44.1 µM]
Fc1ccc(-c2ccc3ncc(Nc4ccc(Cl)cn4)n3n2)cc1	i
CC(C)(C)CC(=O)N1CCCC(C(=O)Nc2cccc(-c3ccc(F)cc3)c2)C1 (configuration not stated)	-18%
Cc1ccc(S(=O)(=O)N2CCC(Oc3ncccc3C(=O)N(C)C)C2)cc1C (configuration not stated)	i
COc1ccc(CN2C[C@H]3CN(Cc4ccc(Cl)cc4)CCN3C2=O)cc1	11%[44.1 µM]
CN1CCCN(C(=O)Nc2ccc3c(c2)OCCO3)c2ccccc21	i
COc1ccc(N2CCN(C(=O)c3oc4ccccc4c3NC(=O)c3ccccc3OC)CC2)cc1	-11%
COc1ccc(Cl)cc1Nc1ncnc2c1c(-c1ccccc1)cn2-c1ccccc1	-4%
Cc1cccc(CCN2CCc3[nH]cnc3C2C(=O)O)n1 (configuration not stated)	3%
